HDAC3 inh – inhibitors of human histone deacetylase 3; O15379; 320,000 tested, 0.15% active; recombinant HDAC3, fluorogenic peptide/trypsin coupled, fluorescence; inhibition, % at 8.3 µM; AID 2718; in the data active = inhibition above about 26%, passing the limit was not always enough
Target sequence (O15379 whole entry, looked up): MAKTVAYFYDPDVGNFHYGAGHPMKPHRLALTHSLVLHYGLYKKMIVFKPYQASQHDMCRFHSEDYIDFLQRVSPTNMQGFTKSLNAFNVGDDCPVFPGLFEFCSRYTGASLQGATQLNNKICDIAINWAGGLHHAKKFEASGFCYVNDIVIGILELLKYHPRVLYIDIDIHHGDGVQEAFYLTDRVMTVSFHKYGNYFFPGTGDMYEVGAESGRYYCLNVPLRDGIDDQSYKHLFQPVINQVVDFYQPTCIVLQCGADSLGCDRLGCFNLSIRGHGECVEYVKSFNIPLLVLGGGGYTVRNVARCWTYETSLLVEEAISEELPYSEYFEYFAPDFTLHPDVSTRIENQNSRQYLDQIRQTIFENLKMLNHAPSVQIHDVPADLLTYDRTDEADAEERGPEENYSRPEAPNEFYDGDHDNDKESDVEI
DAGLB inh – diacylglycerol lipase beta (human) inhibition; Q8NCG7; HEK293T DAGLB membrane lysate, EnzChek fluorogenic substrate; inhibition, % at 5.17 µM; 340,000 tested, 0.059% active; in the data active = inhibition above about 34%
Rtt109 HAT inh – C. albicans Rtt109 histone acetyltransferase inhibition | Q5AAJ8 | purified Rtt109/Vps75, ThioGlo CoA-SH fluorescence, 4 h | inhibition, % at 34.9 µM | 330,000 tested, 0.16% active;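 active = inhibition of at least 50% in every replicate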
MIN6 prolif-1 – MIN6 beta-cell proliferation induction; MIN6 cells proliferation, ATPlite luminescence, 48 h; cells starved in 0.2% serum; 100% = growth in 10% serum; proliferation, % at 10 µM; AID 2380; 330,000 tested, 0.29% active;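 active = compounds whose signal lies at least 3.5 SD above the mean of all wells on their plate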
V-ATPase pH – alters yeast V-ATPase proton transport; S. cerevisiae, pHLuorin cytosolic pH fluorescence; response, % at 10 µM; 350,000 tested, 0.37% active; AID 504577; in the data active = response mostly above about 7.3%, no sharp cut-off; inactive = mostly below about 5.4%; also: actives read high
MIN6 prolif-2 – MIN6 beta-cell replication induction, confirmed; 920 tested, under 10 active; shares compounds with MIN6 prolif-1; MIN6 beta-cell proliferation, ATPlite luminescence, 48 h; cells kept in 0.2% serum; scaled between 0.2% and 10% serum; proliferation increase, % at 50 µM; AID 463095;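 active = proliferation increase above 40% at any of the four tested concentrations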
A number is an active result. The list is not random: actives were taken first. Their share in the collection is about 0.96%.

How did O=C(CN1CCC(Cc2ccccc2)CC1)N1CCc2ccccc2C1 do in these assays?
HDAC3 inh: inactive; DAGLB inh: inactive; Rtt109 HAT inh: inactive; MIN6 prolif-1: 9.0; V-ATPase pH: inactive; MIN6 prolif-2: inactive

Results for Cc1cccc(S(=O)(=O)Nc2nc3ccccc3nc2Nc2cccc(C(=O)O)c2)c1 ?
HDAC3 inh: inactive; DAGLB inh: inactive; Rtt109 HAT inh: inactive; MIN6 prolif-1: 6.6; V-ATPase pH: inactive; MIN6 prolif-2: inactive

What do the screens show for `O=S(=O)(c1ccc(Cl)nc1)N1CCCc2ccccc21`?
HDAC3 inh: inactive; DAGLB inh: inactive; Rtt109 HAT inh: inactive; MIN6 prolif-1: inactive; V-ATPase pH: inactive

Results for N/C(=N\OS(=O)(=O)c1cc(Cl)ccc1Cl)c1ccncc1 ?
HDAC3 inh: inactive; DAGLB inh: inactive; Rtt109 HAT inh: inactive; MIN6 prolif-1: inactive; V-ATPase pH: inactive

How did O=C(CCNS(=O)(=O)c1ccc(Cl)cc1)N1CCCC1 do in these assays?
HDAC3 inh: inactive; DAGLB inh: inactive; Rtt109 HAT inh: inactive; MIN6 prolif-1: inactive; V-ATPase pH: inactive

What do the screens show for `CCOc1ncccc1C(=O)Nc1ccc2c(C)cc(=O)oc2c1`?
HDAC3 inh: inactive; DAGLB inh: inactive; Rtt109 HAT inh: inactive; MIN6 prolif-1: 8.1; V-ATPase pH: inactive; MIN6 prolif-2: inactive

How did CC(=O)Nc1ccc2c(c1)Cc1cc(N3C(=O)C=CC3=O)ccc1-2 do in these assays?
DAGLB inh: inactive; Rtt109 HAT inh: inactive; V-ATPase pH: inactive

Results for CC(O)CNc1cc(N)c([N+](=O)[O-])cc1[N+](=O)[O-] (stereo not given) ?
HDAC3 inh: inactive; DAGLB inh: inactive; Rtt109 HAT inh: inactive; MIN6 prolif-1: 0.0; V-ATPase pH: inactive; MIN6 prolif-2: inactive

How did N#C/C(=C\c1ccc(-c2ccccc2[N+](=O)[O-])o1)C(=O)Nc1nc(-c2cccs2)cs1 do in these assays?
HDAC3 inh: inactive; DAGLB inh: inactive; Rtt109 HAT inh: inactive; MIN6 prolif-1: inactive; V-ATPase pH: inactive

Results for OCCC1CN(Cc2ccccc2O)CCN1CCc1ccccc1 (stereo not given) ?
HDAC3 inh: inactive; DAGLB inh: inactive; Rtt109 HAT inh: inactive; MIN6 prolif-1: 7.9; V-ATPase pH: inactive; MIN6 prolif-2: inactive

How did O=S(=O)(NCc1ccco1)c1ccc2c(c1)Cc1ccccc1-2 do in these assays?
HDAC3 inh: inactive; DAGLB inh: inactive; Rtt109 HAT inh: inactive; MIN6 prolif-1: inactive; V-ATPase pH: inactive

Results for CCN(CC)c1nc(C)nc2c1sc(=S)n2C ?
HDAC3 inh: inactive; DAGLB inh: inactive; Rtt109 HAT inh: inactive; MIN6 prolif-1: 8.0; V-ATPase pH: inactive; MIN6 prolif-2: inactive

How did Cc1ccccc1N=Nc1c(N)n[nH]c1N do in these assays?
HDAC3 inh: inactive; DAGLB inh: inactive; Rtt109 HAT inh: inactive; MIN6 prolif-1: 7.2; V-ATPase pH: inactive; MIN6 prolif-2: inactive

How did CC1(C)CC(=O)C/C(=N/NC(=O)C2CCN(S(=O)(=O)c3cccs3)CC2)C1 do in these assays?
HDAC3 inh: inactive; DAGLB inh: inactive; Rtt109 HAT inh: inactive; MIN6 prolif-1: 9.3; V-ATPase pH: inactive; MIN6 prolif-2: inactive

What do the screens show for `COc1ccc(-c2nn3c(C4CCCCC4)nnc3s2)cc1OC`?
HDAC3 inh: inactive; DAGLB inh: inactive; Rtt109 HAT inh: inactive; MIN6 prolif-1: 9.1; V-ATPase pH: inactive; MIN6 prolif-2: inactive

How did CCOc1ccc(S(=O)(=O)N(CC)CC)cc1NC(=O)CSCc1c(C)noc1C do in these assays?
HDAC3 inh: inactive; DAGLB inh: inactive; Rtt109 HAT inh: inactive; MIN6 prolif-1: 10.8; V-ATPase pH: inactive; MIN6 prolif-2: inactive

How did O=C(O)/C=C\c1cn(-c2ccccc2)nc1-c1cc2ccccc2o1 do in these assays?
HDAC3 inh: inactive; DAGLB inh: inactive; Rtt109 HAT inh: inactive; MIN6 prolif-1: inactive; V-ATPase pH: inactive

How did C=CCNC(=O)c1c2c(nc3ccccc13)-c1ccccc1CC2 do in these assays?
HDAC3 inh: inactive; DAGLB inh: inactive; Rtt109 HAT inh: inactive; MIN6 prolif-1: 7.0; V-ATPase pH: inactive; MIN6 prolif-2: inactive
